This is a sample that favours compounds with a hit; in the whole collection about 1.3% have one here.
ADAM17 inh = inhibits human ADAM17; AID 720648; P78536; recombinant ADAM17, EDANS/DABCYL FRET peptide cleavage; hit rate 0.83% among 370,000; inhibition, % at 6.95 µM;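 active = inhibition above the mean of compounds lying between control limits plus 3 SD, set per campaign, cut at about 8.5% in these data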;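 note: 0% = DMSO-only wells as the low control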
NPR2 activator = GC-B (human) receptor activation; hit rate 0.11% among 370,000; HEK293-GC-B cells, CNP EC30, cGMP TR-FRET; 0% at EC30 CNP, 100% saturating CNP; activation, % at 10 µM;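 active = activation at 10 µM reaching about 35% in either raw or pattern-adjusted values, limit read from the data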
GC-A act = GC-A (human) enzyme activation; P16066; HEK293 GC-A cells, cGMP TR-FRET, EC30 ANP; 0% at EC30 ANP, 100% saturating ANP; activation, % at 10 µM; hit rate 0.14% among 370,000; AID 1671463; in the data active = activation above about 40%
ADAM10 inh = inhibitors of human ADAM10; O14672; recombinant ADAM10, EDANS/DABCYL FRET peptide cleavage, 3 h; inhibition, % at 7 µM; hit rate 0.62% among 370,000; AID 720582;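 active = inhibition above a per-campaign cutoff equal to the mean of compounds falling between control-based bounds plus 3 SD, cut at about 20% in these data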;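 note: 0% = DMSO wells while the 100% control is not disclosed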
ADAM10 confirm = human ADAM10 inhibition, confirmation; shares compounds with ADAM10 inh; hit rate 1% among 2,100; inhibition, % at 6.95 µM; ADAM10 QFRET peptide cleavage, EDANS fluorescence;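 active = inhibition above about 20% chosen separately for each screening run, limit read from the data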;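 note: 0% = DMSO wells and 100% = marimastat wells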
ADAM17 ctr = ADAM17 inhibition, counter-screen for ADAM10 exosite hits | shares compounds with ADAM10 inh | ADAM17 QFRET peptide cleavage, EDANS fluorescence | inhibition, % at 6.95 µM | hit rate 0.5% among 2,100;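 active = mean triplicate inhibition above the solvent-only control wells' mean plus 3 SD, cut at about 12% in these data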;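 note: 0% = DMSO wells and 100% = marimastat wells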
ADAM10 ctr = counter-screen for ADAM17 exosite inhibitors: inhibitors of human ADAM10; inhibition, % at 6.95 µM; hit rate 47% among 2,900; AID 743256; recombinant ADAM10, EDANS/DABCYL FRET peptide cleavage, 3 h; shares compounds with ADAM17 inh;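 active = mean inhibition over the triplicate runs exceeds the activity threshold set in the earlier primary screen, cut at about 20% in these data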;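 note: 0% = DMSO wells and 100% = marimastat wells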
ADAM17 confirm = human ADAM17 inhibition, confirmation; shares compounds with ADAM17 inh; recombinant ADAM17, EDANS/DABCYL QFRET peptide cleavage; inhibition, % at 6.95 µM; hit rate 65% among 2,900; AID 743257;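 active = mean inhibition across replicates above the hit cutoff set in the primary screen, cut at about 8.5% in these data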;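 note: 0% = DMSO wells and 100% = marimastat wells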
An asterisk follows results filed as active; . = no result shown.

SMILES | ADAM17 inh | NPR2 activator | GC-A act | ADAM10 inh | ADAM10 confirm | ADAM17 ctr | ADAM10 ctr | ADAM17 confirm
O=C(CNc1cccc(S(=O)(=O)N2CCCCC2)c1)Nc1ccc(C(F)(F)F)cc1 | 10* | 2 | 2 | 28* | 3 | 1 | 13 | 7
OC(Cc1ccncc1)c1ccccc1Cl (centres undefined) | -1 | 4 | -2 | 3 | . | . | . | .
CC(C)(C)c1ccc(-n2ncc3c2CCCC3NC(=O)C2(C(N)=O)CC2)cc1 (centres undefined) | -1 | -2 | -1 | 1 | . | . | . | .
CCCCCCCCN1C(=O)[C@H](CC(=O)NCc2ccc(OC)c(OC)c2)C[C@@]2(C(=O)OCC)CCCC=C12 | 13* | 5 | 0 | 31* | 4 | 1 | 41* | 22*
O=C(Nc1ccc(C(F)(F)F)cc1)C1CCCCN1S(=O)(=O)c1ccccc1 (centres undefined) | 10* | 1 | 0 | 28* | 4 | 1 | 15 | 7
C#CCCN([C@@H](CC(C)C)C(=O)OC)S(=O)(=O)c1ccccc1Br | 1 | 3 | -6 | 3 | . | . | . | .
CCN1C(=O)[C@@H]2Cc3c([nH]c4ccccc34)C(c3cc(OC)c(OC)c(OC)c3)N2C1=S (some centres undefined) | 0 | 1 | -3 | 3 | . | . | . | .
Cc1cc(NCc2ccccc2)n2ncc(-c3ccccc3)c2n1 | -69 | -2 | 2 | -285 | . | . | . | .
CC(C)CC1NC(=O)c2ccc(Cl)cc2-n2c1nc1cc(F)ccc1c2=O (centres undefined) | 11* | -5 | -6 | 9 | . | . | 21* | 12*
O=C(Nc1ccc(C(F)(F)F)cc1[N+](=O)[O-])O[C@H]1[C@H](Cc2ccccc2)NS(=O)(=O)[C@H]2C[C@@H]3C=C[C@]12O3 | 14* | -4 | 0 | 29* | 3 | 0 | 11 | 5
O=C(COc1ncnc2c1cnn2-c1ccccc1)Nc1ccc(S(=O)(=O)N2CCCCC2)cc1 | 9.8* | 4 | -6 | 21* | 2 | 1 | 33* | 17*
O=C(CSc1nnc(-c2ccc(Cl)cc2)n1-c1ccccc1)NN=Cc1c[nH]c2ccccc12 | 16* | -6 | -14 | 29* | 8 | 2 | 42* | 18*
Cc1ccccc1OCc1nnc(SCC(=O)Nc2ccc3c(c2)OCO3)n1C | 2 | -2 | -2 | 3 | . | . | . | .
CCn1c(Cn2nnc(-c3ccccc3)n2)nnc1SCc1ccc(Cl)c(Cl)c1 | 9.1* | -8 | -11 | 26* | 8 | 2 | 32* | 18*
O=C(CN1N=C(C(F)(F)F)CC1(O)c1ccc([N+](=O)[O-])cc1)c1ccccc1 (centres undefined) | -2 | -3 | 2 | 7 | . | . | . | .
COc1ccc(NC(=S)Nc2cc(-c3ccccc3)[nH]n2)cc1Cl | 19* | 11 | 20 | 32* | 12 | 3 | 36* | 22*
CCCCCCCCNCCS(=O)(=O)NCc1ccc(OC)cc1 | -3 | -2 | 1 | -6 | . | . | . | .
C#CCN(CC=C)Cc1ccc(OC)cc1OC | -3 | 4 | -1 | 0 | . | . | . | .
O=C(CSc1nc2cc(Cl)ccc2s1)c1cc2ccccc2o1 | 12* | -3 | -1 | 17 | . | . | 5 | 5
CCc1ccccc1NC(=O)CCC(=O)N1CCSc2ccccc21 | 0 | 1 | 4 | -3 | . | . | . | .
